Experimental data taken from PubChem BioAssay AID588397 (National Center for Advancing Translational Sciences (NCATS), 2011).
Values joined by “and” are separate entries in the source; they are usually repeats but may differ in a detail not shown here. Equal entries are not always repeated. Out of some 1,300 compounds screened, about 1,000 (77%) were called active. Another 7% or so got no clear call; they are omitted. The set was probably picked from earlier hits. The list shows a part of the results. Unmarked numbers belong to inactive results. Calls follow the shape of the dose curve; as a rule, active = well fitted inhibition curve with a large enough effect; inconclusive = small, poorly fitted or top-dose-only effect; inactive = no such curve, though single readings can be large or run the other way.

experiment: qHTS of small molecules that selectively kill Giardia lamblia: Hit Validation.;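 also: viability measured as ATP content by luminescence so killing lowers signal; nearly all actives have a fitted effect of over 65% in size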; settings: Giardia lamblia trophozoite viability, dose-response; series mostly up to 38.3 µM; activity change, negative = killing: at the top concentration
Summary of the method: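 Compounds were tested on trophozoites seeded at 100 cells/well and held 48 hrs at 37 deg C anaerobically. An ATP-based luminescent kit measured the remaining live cells.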
% is scaled to controls: 0 for no effect and ±100 for the full control effect; potency is read from the fitted curve at half-maximal effect.

Compound	activity change, negative = killing [%]	Potency
C[n+]1ccnc2ccccc21		2.59 µM (active)
CCOc1ccc(-c2cc(C(=O)N3CCN(c4ccccn4)CC3)c3ccccc3n2)cc1		1.63 µM (active) and 1.45 µM (active) and 3.26 µM (active)
CC(C)C[C@H](NC(=O)c1[nH]cnc1C(=O)N[C@H](C)c1ccccc1)C(=O)OCc1ccccc1	-11.2	
O=[N+]([O-])c1cc(/C=N/Nc2nc(N3CCCCC3)nc(N3CCCCC3)n2)ccc1O		6.5 µM (active)
CCOc1ccccc1C(=O)Nc1ccc2nc(N3CCN(c4ncccn4)CC3)cc(C)c2c1		3.26 µM (active)
O=C(Nc1ccc2c(c1)OCCO2)c1ccc(Br)o1		5.16 µM (active)
CC(Nc1nc(N2CCN(CCO)CC2)nc2ccccc12)c1ccccc1 (stereo unspecified)		1.03 µM (active)
COC(=O)[C@]1(C)N[C@H](CN(C)S(=O)(=O)c2ccc(-c3ccccc3)cc2)[C@@H]2C(=O)N(C)C(=O)[C@@H]21	-15.1	
COc1ccc2nc(NC(=O)c3ccc([N+](=O)[O-])o3)sc2c1		0.918 µM (active)
Fc1ccc(CN2CC[C@H]3C=CCc4cccc(c43)C2)cc1	-8.09	
Cc1cc(C)n(S(=O)(=O)c2ccccc2[N+](=O)[O-])n1		1.83 µM (active)
COC(=O)c1c(NC(=O)c2ccc([N+](=O)[O-])o2)sc2c1CCN(C(C)C)C2		0.818 µM (active)
CC(CC(=O)Nc1ncc([N+](=O)[O-])s1)c1ccccc1 (stereo unspecified)		0.206 µM (active)
CN(C)S(=O)(=O)c1ccc(N2CCCC2)c(C(=O)N2CCN(c3ccc([N+](=O)[O-])cc3)CC2)c1		1.83 µM (active)
Cc1ccc2nsnc2c1NC(=O)c1ccc([N+](=O)[O-])o1		3.26 µM (active)
Clc1ccc2c(N/N=C/c3ccc(Br)cc3)ccnc2c1		0.516 µM (active)
O=C(CSc1cccc[n+]1[O-])Nc1cc2c(cc1Cl)C(=O)c1ccccc1C2=O		2.9 µM (active)
CC(C)(C)C(=O)N1CCN(c2ccc(NC(=O)c3ccc([N+](=O)[O-])o3)cc2)CC1		1.45 µM (active)
COc1ccc(C(=O)c2c3ccc([N+](=O)[O-])cc3[n+]([O-])n2CCCC(N)=O)cc1		4.1 µM (active)
c1cc(-c2cc3cc(N4CCOCC4)ccc3o2)cs1		2.05 µM (active)
Cc1ccn(-c2ccc(NC(=O)c3cccs3)cc2)n1		16.3 µM (active)
COc1ccc2nc(C)cc(N/N=C/c3ccc(F)cc3)c2c1		1.16 µM (active)

Compound	activity change, negative = killing [%]	Potency
O=[N+]([O-])c1cncn1CCN1CCOCC1		0.326 µM (active)
CCc1cccc(NC(=O)CCCSc2nc3ccccc3[nH]2)c1	-16.1	
COC(=O)C1=C(C)N(C)C(=O)NC1c1ccc([N+](=O)[O-])o1 (stereo unspecified)		0.46 µM (active)
O=c1c([N+](=O)[O-])cc(C(F)(F)F)cn1Cc1cccc(Cl)c1		2.31 µM (active)
Cc1cc(C)cc(N=c2c([N+](=O)[O-])nn(-c3ccc4c(c3)OCCO4)n2O)c1		0.729 µM (active)
CCOC(=O)CN1C(=O)S/C(=C/c2cccc([N+](=O)[O-])c2O)C1=O		2.31 µM (active)
COc1ccc(-c2nnc(NC(=O)c3ccc([N+](=O)[O-])o3)o2)c(OC)c1		2.05 µM (active)
O=S1(=O)[C@H]2C[C@@H]3C=C[C@@]2(CN1Cc1cccc(F)c1)O3	-10.8	
Cc1ccc(-c2nnc(NC(=O)c3ccc([N+](=O)[O-])o3)o2)c(C)c1		0.41 µM (active)
O=[N+]([O-])c1nn(-c2ccc3c(c2)OCCO3)n(O)c1=NCc1ccccc1Cl		4.6 µM (active)
COC(=O)c1sc(NC(=O)c2ccc([N+](=O)[O-])o2)c(C#N)c1C		0.29 µM (active)
Cc1ccc(NC(=O)c2ccc([N+](=O)[O-])o2)cc1S(=O)(=O)N1CCOCC1		0.729 µM (active)
COC(=O)Nc1nc2ccc(Sc3ccccc3)cc2[nH]1		0.23 µM (active)
CCc1ccc(S(=O)(=O)Nc2ccc(-c3ccc4nnc(C)n4n3)cc2)s1	-30	
COC(=O)[C@]1(Cc2ccccc2)N[C@H](CN(C)C(=O)c2ccccc2)[C@@H]2C(=O)N(C)C(=O)[C@@H]21	-1.17	
COc1cccc(/C=C/c2ccc3ccccc3[n+]2C)c1OC		5.79 µM (active)
COC(=O)c1sc(NC(=O)c2ccc(OC)cc2OC)nc1C		0.365 µM (active)
Cc1ccccc1NC(NC(=O)OCCn1c([N+](=O)[O-])cnc1C)C(Cl)(Cl)Cl (stereo unspecified)		0.729 µM (active)
O=C(Nc1ccc2oc(-c3ccncc3)nc2c1)c1ccc([N+](=O)[O-])o1		0.918 µM (active)
COc1ccc(CNC(=O)COc2cccnc2[N+](=O)[O-])cc1		6.5 µM (active)
O=c1c2c([N+](=O)[O-])cc([N+](=O)[O-])cc2nc2ccccn12		2.59 µM (active)
Nc1ccc(-c2cnc(-c3ccc(N)cc3)nc2)cc1		4.1 µM (active)

Compound	activity change, negative = killing [%]	Potency
COc1ccc(CNc2ccc([N+](=O)[O-])cn2)cc1		7.29 µM (active)
O=C1c2ccccc2C(=O)c2c1ccc1c(=O)n(C3CCCCC3)[nH]c21		2.31 µM (active)
O=[N+]([O-])c1ccc(/C=C/C2=NN(c3ccccc3)C(c3ccco3)C2)o1 (stereo unspecified)		0.115 µM (active)
O=C(Nc1ccc(S(=O)(=O)N2CCOCC2)cc1)c1ccc([N+](=O)[O-])o1		1.45 µM (active)
COc1ccc(C(=O)C(C)OC(=O)CNC(=O)c2ccco2)cc1 (stereo unspecified)		20.5 µM (active)
COc1ccccc1C(=O)NC(=O)OCCn1c(C)cnc1[N+](=O)[O-]		0.579 µM (active)
Cc1cccc(N2CCN(C(=S)Nc3ccc4nc(N5CCN(C)CC5)cc(C)c4c3)CC2)c1C		1.03 µM (active)
CN1CCN(c2ccc(NC(=O)c3ccc([N+](=O)[O-])o3)cc2Cl)CC1		1.3 µM (active)
CS/C(Nc1cc(Cl)ccc1Cl)=C(/C#N)C(=O)c1ccco1		5.79 µM (active)
CC(C)Oc1cc(O)c2c(=O)c(-c3ccc(O)cc3)coc2c1		0.516 µM (active)
Cc1nc2c(nc1C)C(=O)c1ccccc1C2=O		3.26 µM (active)
O=C(/C=C/c1cccc([N+](=O)[O-])c1)c1ccco1		7.29 µM (active)
CC(=O)O[C@@H]1[C@@H](O)CN[C@@H]1Cc1ccccc1		0.579 µM (active)
CC(=O)NCCNC(=O)c1ccc(CSc2ccc(Cl)cc2)cc1	-13.7	
O=C(Nc1ncc([N+](=O)[O-])s1)c1ccccc1Br		0.206 µM (active)
Cn1nc(-c2ccc(Cl)cc2)nc2c(=O)n(C)c(=O)nc1-2		0.13 µM (active)
CC(C)(C)NC(=O)CCN(/N=C/c1ccc([N+](=O)[O-])o1)C1=NS(=O)(=O)c2ccccc21		1.16 µM (active)
CC(C)N1CCc2c(sc(NC(=O)c3cc4cc([N+](=O)[O-])ccc4s3)c2C(N)=O)C1		2.59 µM (active)
O=C(CCS(=O)(=O)c1ccccc1)Nc1ncc([N+](=O)[O-])s1		1.16 µM (active)
CC1CCc2c(sc(NC(=O)Cn3cnc([N+](=O)[O-])n3)c2C(N)=O)C1 (stereo unspecified)		18.3 µM (active)
O=C1/C(=C/c2ccc(O)c([N+](=O)[O-])c2)SC(=S)N1Cc1ccccc1		1.45 µM (active)
COc1ccc(C(=O)c2c3ccc([N+](=O)[O-])cc3[n+]([O-])n2CCCN)cc1		7.29 µM (active)

Compound	activity change, negative = killing [%]	Potency
N#C/C(=C\c1ccc(O)c([N+](=O)[O-])c1)C(=O)NCc1ccccc1		3.26 µM (active)
Cc1nc2ccccn2c1C(=O)N/N=C/c1ccc([N+](=O)[O-])o1		1.83 µM (active)
CC(C)(C)C1C/C(=C/c2ccccn2)C(=O)/C(=C/c2ccccn2)C1 (stereo unspecified)		6.5 µM (active)
Cc1ccc(C(CC(=O)O)NC(=O)c2ccc(S(=O)(=O)N3CC(C)OC(C)C3)cc2)cc1 (stereo unspecified)	-5.13	
CN(C)c1ccc(C2NC(=O)c3ccccc3N2)cc1 (stereo unspecified)		6.5 µM (active)
FC(F)(F)c1ccc2c(c1)N1CCCC1CN2 (stereo unspecified)		1.45 µM (active)
CCC12CN3CC(CC)(CN(C1)C3c1ccc([N+](=O)[O-])o1)C2=O (stereo unspecified)		4.1 µM (active)
CCC(=O)Nc1nc(-c2cc([N+](=O)[O-])cs2)cs1		1.3 µM (active)
COc1ccc(C(C)=O)cc1COc1cccnc1[N+](=O)[O-]		6.5 µM (active)
O=[N+]([O-])c1cncc([N+](=O)[O-])c1Nc1cccc(O)c1		3.26 µM (active)
O=C(c1cc(COc2c(F)cccc2F)on1)N1CCc2ccccc2C1	-2.25	
O=C1c2cc(F)ccc2-n2c1nc1ccccc1c2=O		1.83 µM (active)
O=[N+]([O-])c1ccc2nc(-c3ccc(OC(F)F)cc3)cn2c1		2.31 µM (active)
CC(NC(=O)COc1cccnc1[N+](=O)[O-])c1ccc(Cl)cc1Cl (stereo unspecified)		3.26 µM (active)
CCOC(=O)C1=C(C)N=c2s/c(=C/c3cccc([N+](=O)[O-])c3O)c(=O)n2C1c1ccc(OC)cc1OC (stereo unspecified)		1.83 µM (active)
COc1ccc(NC(=O)c2ccc([N+](=O)[O-])o2)cc1		1.03 µM (active)
CC1=NN(c2nc3ccccc3[nH]2)C(=O)/C1=C/N(C)C		3.65 µM (active)
COc1ccc(-c2nc(NCCCN(C)C)c3ccccc3n2)cc1		0.818 µM (active)
CCCCCC(=O)N/N=C/c1ccc([N+](=O)[O-])o1		0.579 µM (active)
CCOC(=O)C1=C(C)NC(=O)NC1c1ccc([N+](=O)[O-])o1 (stereo unspecified)		1.16 µM (active)
